Pemphigus Ab inh – human desmoglein-3 autoantibody binding inhibition. binding (percent of control), % at 10 µM. 310,000 tested, 0.48% active. DSG3-coupled beads, scFv-anti-DSG3-GFP binding, flow cytometry; stronger effect = lower value. P32926. AID 588358;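 active = binding more than 3 SD below its plate's average and above zero; inconclusive = below that plate limit but binding exactly zero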;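 note: hits lower antibody fragment binding to DSG3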
pPAFAH inh – inhibitors of human plasma PAF acetylhydrolase (pPAFAH) | Q13093 | recombinant pPAFAH, FP-rhodamine probe fluorescence polarization | inhibition, % at 3.39 µM | 330,000 tested, 1.5% active | AID 463082;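 active = inhibition above the mean inhibition across the screen plus 3 SD, cut at about 25% in these data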;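 note: inhibitors block binding of the rhodamine activity-based probe so polarization drops; 0% = enzyme with DMSO and 100% = wells lacking pPAFAH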
PAFAH2 inh – inhibitors of human PAFAH2; recombinant PAFAH2, FP-rhodamine activity probe, fluorescence polarization; inhibition, % at 3.39 µM; 340,000 tested, 0.99% active;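 active = inhibition above the mean over all tested compounds plus 3 SD, cut at about 30% in these data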;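 note: inhibitors block probe labeling of enzyme so polarization drops; 0% = enzyme with DMSO and 100% = wells lacking PAFAH2 protein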
PAFAH1B2 inh – blocks human PAF acetylhydrolase 1b catalytic subunit 2. P68402. recombinant PAFAH1B2, FP-rhodamine activity probe, fluorescence polarization. inhibition, % at 3.39 µM. 340,000 tested, 1.2% active. AID 492953;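 active = inhibition above the mean of all tested compounds plus 3 SD, cut at about 24% in these data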;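 note: 0% = enzyme with DMSO and 100% = wells lacking PAFAH1B2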
Target sequence (P68402 whole entry, looked up): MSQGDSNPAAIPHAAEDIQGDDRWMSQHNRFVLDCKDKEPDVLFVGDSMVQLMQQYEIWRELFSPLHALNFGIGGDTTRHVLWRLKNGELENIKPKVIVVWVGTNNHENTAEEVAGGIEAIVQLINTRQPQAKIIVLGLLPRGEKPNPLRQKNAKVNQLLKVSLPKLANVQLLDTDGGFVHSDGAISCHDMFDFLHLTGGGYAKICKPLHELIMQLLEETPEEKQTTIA
PfM18AAP inh – PfM18AAP enzyme inhibition; recombinant PfM18AAP, H-Glu-NHMec fluorogenic cleavage; inhibition, % at 7.35 µM; 290,000 tested, 1.2% active;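 active = inhibition above the campaign mean inhibition over all tested compounds plus 3 SD, cut at about 28% in these data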;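 note: 0% = plate median of test compound wells and 100% = 2 mM ZnCl2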
PAFAH1B3 FP inh – inhibitors of human PAFAH1B3; recombinant PAFAH1B3, FP-rhodamine probe, fluorescence polarization; AID 492972; Q15102; inhibition, % at 3.39 µM; 340,000 tested, 0.28% active;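 active = inhibition above the screen-wide average of all tested compounds plus 3 SD, cut at about 25% in these data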;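 note: 0% = enzyme with DMSO only and 100% = wells lacking PAFAH1B3 protein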
Target sequence (Q15102 whole entry, looked up): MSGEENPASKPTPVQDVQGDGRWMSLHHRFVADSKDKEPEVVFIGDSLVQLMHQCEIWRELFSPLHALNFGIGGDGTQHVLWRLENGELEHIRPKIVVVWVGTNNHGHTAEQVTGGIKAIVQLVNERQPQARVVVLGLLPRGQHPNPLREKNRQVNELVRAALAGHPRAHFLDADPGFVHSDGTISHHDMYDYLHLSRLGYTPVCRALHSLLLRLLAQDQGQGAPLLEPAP
PAFAH2 confirm – PAFAH2 (human) inhibition, confirmed; shares compounds with PAFAH2 inh; recombinant PAFAH2, FP-rhodamine activity probe, fluorescence polarization; inhibition, % at 3.39 µM; 2,300 tested, 65% active; AID 493030;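 active = mean inhibition over three repeats above a set limit taken from the earlier primary screen, cut at about 30% in these data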;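 note: inhibitor blocks binding of rhodamine activity probe so polarization falls; 0% = enzyme with DMSO and 100% = wells lacking PAFAH2 protein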
* marks the source's active call; other numbers are inactive results; u = inconclusive; x = no result shown. Sampled rows, rich in hits. Any-hit rate of the full collection: about 3.8%.

SMILES	Pemphigus Ab inh	pPAFAH inh	PAFAH2 inh	PAFAH1B2 inh	PfM18AAP inh	PAFAH1B3 FP inh	PAFAH2 confirm
CS(=O)(=O)c1ccc(C(=O)OCC(=O)Nc2cccnc2Cl)cc1[N+](=O)[O-]	x	-0.7	12.5	-4.6	x	4.5	x
Cc1ccc(/C(N)=N/OC(=O)c2cccs2)cc1	83.1	3.2	4.1	0.1	0.5	4.7	x
COc1cccc(C(=O)OCC(=O)N2CCc3ccccc32)c1OC	96.9	x	43.3*	1.6	x	4.8	42.6*
CCN(CC)c1ccc2c(c1)oc(=O)c1c(Cl)cc(=O)oc12	103.0	8.0	35.5*	20.8	-0.6	13.9	24.4
O=C(Nc1ccc(O)cc1C(=O)O)c1cccc(Br)c1	101.1	-0.5	37.6*	5.1	-4.0	9.1	20.9
CSc1nsc(SCC(=O)Nc2nncs2)n1	x	3.6	1.2	-6.4	5.0	0.7	x
Cc1cc(NC(=O)COC(=O)c2ccccc2S(=O)(=O)N(C)c2ccccc2)no1	103.9	2.4	45.8*	-0.5	4.6	1.5	0.7
CN(C)c1cccc(C(=O)OCC(=O)NCc2ccco2)c1	100.3	9.2	56.6*	-1.0	2.7	-6.1	44.0*
O=C(Nc1ccn(CCCN2CCC(N3CCOCC3)CC2)c(=O)n1)OCc1ccccc1	103.0	x	x	x	x	x	x
Cc1cccc(NC(=O)CN(CC2CCCO2)C(=O)c2cc3ccccc3o2)c1C (configuration not stated)	103.9	x	-1.3	-0.9	x	5.6	x
COc1cc(C2(c3ccc(O)c(OC)c3)C(=O)N(C)c3ccc(Br)cc32)ccc1O	111.5	4.7	2.3	4.3	x	13.0	x
CC(C)(C)Cc1c(-c2ccc(C#N)cc2)nc2ccc(Cl)cn12	106.8	x	x	x	x	x	x
CCN(CC)S(=O)(=O)c1ccc(O)c(C(=O)OCC(=O)Nc2ccc(OC(F)(F)F)cc2)c1	99.8	20.5	38.1*	-0.6	0.7	8.4	28.1
O=C(Nc1ccc(F)cc1)c1ccc(-n2cncn2)c([N+](=O)[O-])c1	101.1	3.2	2.5	-2.7	-3.7	-5.3	x
O=C(COC(=O)c1ccc(Cl)s1)c1cc2ccccc2o1	90.7	20.5	38.3*	2.1	-11.0	-0.6	17.2
CC(C)(C)C1CCC(=NOC(=O)c2ccc(F)cc2)CC1 (configuration not stated)	x	5.3	80.7*	5.1	-2.9	6.4	84.0*
CN(C)c1ccc(C(=O)OCC(=O)NCC2CCCO2)cc1 (configuration not stated)	96.8	7.8	61.7*	1.2	-7.2	2.3	56.4*
COC(=O)c1noc(C)c1-c1ccnn1C(=O)c1ccc(C)cc1	99.6	-2.9	54.2*	-2.6	-0.4	5.6	33.2*
Cn1cccc1C(=O)OCC(=O)Nc1ccc2c(c1)OCCO2	x	0.2	49.1*	4.2	x	7.2	33.1*
CC1=NN(C(N)=S)C(=O)C1N=Nc1ccc(C)c(Br)c1 (configuration not stated)	102.0	3.5	41.6*	7.6	13.4	11.2	32.7*
COc1ccc(-c2c(C)nn3c(C)cc(C)nc23)cc1	106.8	3.5	1.7	1.2	6.5	10.3	x
O=C(c1c(F)cccc1Cl)N(Cc1ccco1)C1CCS(=O)(=O)C1 (configuration not stated)	106.1	x	x	x	x	x	x
Cc1ccc(NC(=O)COC(=O)c2ccco2)cc1C	96.5	-3.1	76.5*	5.9	x	-0.7	59.2*
C[C@@H]1CN([C@H](C)CO)C(=O)CCCn2nncc2CO[C@H]1CN(C)S(=O)(=O)c1ccc(C#N)cc1	98.7	x	x	x	x	x	x
COc1ccc2c(c1)CC/C2=N\OC(=O)c1cccc(C)c1	x	4.0	-3.7	7.8	-0.3	1.0	x
SMILES	Pemphigus Ab inh	pPAFAH inh	PAFAH2 inh	PAFAH1B2 inh	PfM18AAP inh	PAFAH1B3 FP inh	PAFAH2 confirm
O=C(c1cc(-c2ccc(Cl)cc2Cl)on1)N1CCCC1	102.4	8.6	30.5*	2.8	2.5	6.7	26.0
O=C(COC(=O)/C=C/c1ccc(F)cc1)NCC1CCCO1 (configuration not stated)	99.6	1.9	37.8*	1.2	x	14.8	26.5
O=C(COC(=O)c1ccc(F)cc1)NCCc1ccc(F)cc1	97.6	9.9	36.2*	1.7	-7.7	0.7	17.0
COc1cccc(/C=C/C(=O)OCC(=O)NC2CCCCCCC2)c1	92.9	14.3	95.8*	7.2	x	0.7	82.2*
CSc1nc(NCc2ccco2)c2sc3nc(C(C)C)c4c(c3c2n1)CC(C)(C)OC4	95.5	1.8	-3.2	3.2	1.9	4.5	x
CN(C(=O)COC(=O)CSc1ccc([N+](=O)[O-])cc1)c1ccccc1	101.3	24.2	-9.8	21.5	x	-2.5	x
Cc1ccc(S(=O)(=O)NC(C)(C)CN2CCc3ccccc3C2)cc1	75.1	0.9	-5.7	3.8	1.8	13.1	x
COc1ccccc1CNC(=O)N1CCN(S(=O)(=O)c2ccccc2)CC1	110.4	2.4	-1.8	7.7	5.8	8.8	x
COC(=O)C1Sc2[nH]c(=O)sc2C2c3ccccc3OC(=O)C12 (configuration not stated)	107.2	5.2	3.3	4.7	7.7	-6.3	x
COc1ccc(NC(=O)CN2CC(c3ccccc3)CC2=O)cc1OC (configuration not stated)	110.0	-4.1	2.9	6.8	-0.6	5.7	x
CN(C(=S)NC(=O)C12CC3CC(CC(C3)C1)C2)c1ccc(O)cc1	x	15.8	2.6	7.9	x	13.2	x
CSc1ccccc1C(=O)OCC(=O)NC1CCCCCCC1	104.0	x	x	x	x	x	x
C/C=C/C(=O)OCC(=O)Nc1cccc(F)c1	100.9	2.7	78.0*	-2.4	2.0	4.8	64.9*
CCn1cc(CCC(=O)NCCN2CCOCC2)c2ccccc21	103.8	2.9	-2.2	1.2	1.6	5.6	x
COc1ccc(C(=O)OCC(=O)Nc2ccc(F)cc2F)cc1OC	101.8	10.2	76.2*	4.5	-1.5	4.5	72.5*
COc1ccc(CC(=O)OCC(=O)Nc2cccc(C(C)=O)c2)cc1OC	103.1	x	10.9	2.5	x	9.6	x
CCOC(=O)n1n[n+]([O-])c2ccccc21	100.4	-1.6	3.9	0.5	-3.7	-2.0	x
COc1ccc(/C=C/C(=O)OCC(=O)NCCC2=CCCCC2)cc1S(=O)(=O)N1CCOCC1	95.3	-1.5	64.6*	-2.0	-10.9	0.4	44.2*
O=C(O)CCCC(=O)Nc1ccc(Cl)cc1	96.3	0.5	1.0	4.6	-8.0	1.8	x
O=C(COC(=O)c1ccc(NC(=O)C2CC=CCC2C(=O)O)cc1)c1ccccc1 (configuration not stated)	108.9	-1.1	31.5*	8.4	-4.6	7.1	31.3*
O=C(COC(=O)CC1CCCC1)Nc1ccc(Cl)cn1	102.1	19.2	49.9*	0.7	x	-6.1	38.1*
C[C@@H]1CN([C@@H](C)CO)C(=O)CCCn2nncc2CO[C@H]1CN(C)Cc1ccc2c(c1)OCCO2	98.1	x	x	x	x	x	x
O=C(/C=C/c1ccc(F)cc1)Nc1cc(S(=O)(=O)N2CCOCC2)ccc1N1CCCC1	83.9	2.4	-3.2	-3.5	1.9	-2.3	x
